This is an account of results in PubChem BioAssay.

Values joined by “and” are separate entries in the source; they are usually repeats but may differ in a detail not shown here. Equal entries are not always repeated. A number with no mark means an inactive call. How the calls were made is not given here. Non-standard residues stand in square brackets, D forms with d. Residues, ends and D or L forms follow the SMILES beside them. Groups on a side chain read outwards from the residue. *: point of attachment. X2 = CCC(C)C(N)C1=NC(C(=O)*)CS1; Orn = NCCC[CH](N)C(=O)O

For this test, the system named is Aerobactin synthetase IucA (Klebsiella pneumoniae hvKP1). Description: Biochemical IucA enzyme inhibition primary screen of the Spectrum library (AID 1346200).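 Further: 100% = wells without compound and 0% = wells lacking enzyme.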 The following applies: malachite green pyrophosphate, A620, at 8 µM, stronger effect = lower value.
Take `CCC(C)C(N)C1=NC(C(=O)NC(CC(C)C)C(=O)NC(CCC(=O)O)C(=O)NC(C(=O)NCCCCC2NC(=O)C(CC(N)=O)NC(=O)C(CC(=O)O)NC(=O)C(Cc3cnc[nH]3)NC(=O)C(Cc3ccccc3)NC(=O)C(C(C)CC)NC(=O)C(CCCN)NC2=O)C(C)CC)CS1` (stereo not drawn) (cyclo(DNK([Ile-Glu-Leu-X2])[Orn]IFH); configuration not given here): the activity remaining is 123%. `Cc1cc(OC(=O)c2c(C)cc(O)cc2O)cc(O)c1C(=O)O`: the activity remaining was 115%.

On to `CN1CCOC(c2ccccc2)c2ccccc2C1` (centres undefined), for which the activity remaining is 110%. With `COc1cc(O)c(C(=O)/C=C/c2ccc(OC)c(O)c2)c(OC)c1` the figure was 105%.

For `COC1=C(OC)C(=O)C(C/C=C(\C)CC/C=C(\C)CC/C=C(\C)CC/C=C(/C)CC/C=C(\C)CC/C=C(\C)CC/C=C(\C)CC/C=C(\C)CC/C=C(\C)CCC=C(C)C)=C(C)C1=O`, the activity remaining is 93%. For `COC(=O)C1=C(C)NC(C)=C(C(=O)OCC(C)C)C1c1ccccc1[N+](=O)[O-]` (centres undefined), the activity remaining is 118%. As for `CC(=O)O[C@]1(C(C)=O)CCC2C3C=C(Cl)C4=CC(=O)CC[C@]4(C)C3CC[C@@]21C` (some centres undefined), the activity remaining was 130%.

Take `CC(=O)Oc1cc(C)c2c(c1C=O)Oc1c(c(C)c(OC(C)=O)c3c1C(OC(C)=O)OC3=O)OC2=O` (centres undefined): the activity remaining is 106%. With `Nc1cc(C(Cl)=C(Cl)Cl)c(S(N)(=O)=O)cc1S(N)(=O)=O` the figure was 104%.

Turning to `COc1cc2c(cc1OC)[C@@H]1C(=O)c3ccc4c(c3O[C@@H]1CO2)C=CC(C)(C)O4`, the activity remaining was 118%. In the case of `COC(=O)C1=CO[C@@H](C)[C@@H]2CN3CC[C@]4(C(=O)Nc5ccccc54)C3CC12` (some centres undefined), the activity remaining was 121%. The result for `CC[C@@]1(O)C(=O)OCc2c1cc1n(c2=O)Cc2cc3c(CN(C)C)c(O)ccc3nc2-1` reads 121%. The result for `CC1(C)O[C@H]2CC(=O)OC[C@]23[C@H]2CC[C@@]4(C)[C@H](c5ccoc5)OC(=O)[C@H]5O[C@]54[C@]2(C)C(=O)C[C@@H]13` reads 112%. The result for `CC(=O)O[C@H]1CC[C@@]2(C)C(CC[C@]3(C)C2C(=O)C=C2C4[C@@H](C)[C@H](C)CC[C@]4(C(=O)O)CC[C@]23C)C1(C)C` (some centres undefined) reads 113%; that for `COc1ccc2c(c1)CCC1C2CC[C@@]2(C)C1CC[C@@H]2O` (some centres undefined), 111%.

For `Clc1ccc(C(Cn2ccnc2)OCc2ccsc2Cl)c(Cl)c1` (centres undefined), the activity remaining is 109%. As for `CCOC(=O)CCC(=O)O[C@H]1[C@H](O[C@@H]2[C@@H](C)[C@H](O[C@H]3C[C@@](C)(OC)[C@@H](O)[C@H](C)O3)[C@@H](C)C(=O)O[C@H](CC)[C@@](C)(O)[C@H](O)[C@@H](C)C(=O)[C@H](C)C[C@@]2(C)O)O[C@H](C)C[C@@H]1N(C)C`, the activity remaining is 113%. Turning to `C=C1CCC2C(CC2(C)C)C(=C)CC/C1=N/O` (centres undefined), the activity remaining is 105%. The result for `O=c1cc(-c2ccccc2)oc2cc(O)cc(O)c12` reads 118% and 119%. With `CC1CCC2(OC1)OC1CC3C4CCC5C[C@@H](O)CCC5(C)C4=CCC3(C)C1[C@@H]2C` (some centres undefined) the figure was 95.7%. With `Nc1c2ccccc2nc2ccccc12` (tested in a mixture with another compound) the figure was 112%; with `CN1C(C(=O)Nc2ccccn2)=C(O)c2sccc2S1(=O)=O`, 82.2%; with `CN(C)CCOC(c1ccccc1)c1ccccc1` (tested in a mixture with another compound), 117%. With `Cn1nnnc1SCC1=C(C(=O)O)N2C(=O)C(NC(=O)C(O)c3ccccc3)C2SC1` (centres undefined), the activity remaining is 121%. With `CC(=O)Nc1ccc(OC(=O)c2ccccc2O)cc1` the figure was 101%; with `CC1(C)O[C@@H]2CC3C4CCC5=CC(=O)CCC5(C)C4(F)C(O)CC3(C)[C@]2(C(=O)CCl)O1` (some centres undefined), 93.6%. As for `CC(=O)Nc1cccc(O)c1`, the activity remaining was 120%. With `COc1cc(N)c(Cl)cc1C(=O)NC1CCN(Cc2ccccc2)CC1` the figure was 119%. The result for `CC(C)=CCCC(C)[C@@H]1CC[C@]2(C)C3=C(CC[C@@]12C)C1(C)CC[C@H](O)C(C)(C)C1CC3` (some centres undefined) reads 124%.

For the compound `CC12CC[C@H](CC1=O)C2(C)C`, the activity remaining is 104%.

In the case of `O=C1O[C@@H](CO)[C@H](O)[C@@H](O)[C@@H]1O`, the activity remaining was 113%. The result for `CC(C)(O)CC[C@@H](O)[C@](C)(O)C1CC[C@@]2(O)C3=CC(=O)C4C[C@@H](O)[C@@H](O)C[C@]4(C)C3CC[C@]12C` (some centres undefined) reads 102%.

For the compound `C=C1C(=O)[C@]23[C@H](O)[C@H]1CC[C@H]2[C@@]12COC3(O)[C@H](O)[C@@H]1C(C)(C)CC[C@@H]2O`, the activity remaining is 98.4%.

As for `CC(=O)NO`, the activity remaining is 103%.

Consider `CC(=O)c1c(O)cc(O)cc1O`, for which the activity remaining was 94.3%.

On to `Cc1ccsc1/C=C/C1=NCCCN1C`, for which the activity remaining is 123%.

As for `C=Cc1c(C)/c2[n-]/c1=C\c1[n-]c(c(CC)c1C)/C=c1\[n-]c3c(c1C)C(=O)C(C(=O)[O-])C=3c1[n-]c(c(C)c1CCC(=O)[O-])\C=2.[Cu].[Na+].[Na+]` (centres undefined), the activity remaining was 77.9%. The result for `COc1c2c(cc3c1OCO3)C13C=C[C@H](OC)CC1N(C2)CC3O` (some centres undefined) reads 107%.

Take `CN(CCOc1ccc(CC2SC(=O)NC2=O)cc1)c1ccccn1` (centres undefined): the activity remaining was 113%.
